Reference: PubChem BioAssay AID1159580 (chemical genetic matrix, 2015)
Several values for one entry are separate records, joined by “and”; a condition that tells them apart may be missing. Equal values may be shown once. About 2,000 (36%) of roughly 5,500 compounds were called active. About 18% were inconclusive and are not listed. Rule as the data show it: active = normalized growth mostly below about 0.91 (no sharp cut-off); inconclusive = no clear call, values can overlap the other calls; inactive = mostly above about 0.92. This is one part of the list.

Assay: chemical genetic growth profiling, strain panel (AID 1159580);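 also: tested at 20 µM; growth read once vehicle control cultures reached saturation at 30 °C; 1 = growth at the plate median or of vehicle wells; lower values mean less growth of the strain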
Settings: S. cerevisiae deletion strains, growth OD

Measured: normalized growth

O=c1cccc2n1CC1CC2CN2CCCC[C@@H]12 (some centres undefined)
inactive: locus YAL013W, strain DEP1, hits give low values 0.999 | locus YAL021C, strain ccr4, hits give low values 0.999 | locus YAL026C, strain drs2, hits give low values 0.983 | locus YAL030W, strain snc1, hits give low values 0.979 | locus YBL061C, strain skt5, hits give low values 0.983 | locus YBR009C, strain hhf1, hits give low values 0.947 | locus YBR021W, strain FUR4, hits give low values 1.01 | locus YBR023C, strain chs3, hits give low values 0.974 | locus YBR171W, strain sec66, hits give low values 0.974 | locus YBR229C, strain ROT2, hits give low values 0.953 | locus YBR231C, strain swc5, hits give low values 0.97 | locus YBR279W, strain paf1, hits give low values 0.988 | locus YCL011C, strain gbp2, hits give low values 0.983 | locus YCL016C, strain dcc1, hits give low values 0.976 | locus YCL029C, strain bik1, hits give low values 0.974 | locus YCL061C, strain MRC1, hits give low values 0.985 | locus YCL069W, strain vba3, hits give low values 0.98 | locus YCR088W, strain abp1, hits give low values 0.973 | locus YDL005C, strain med2, hits give low values 0.982 | locus YDL035C, strain GPR1, hits give low values 1 | locus YDL040C, strain nat1, hits give low values 0.961 | locus YDL074C, strain BRE1, hits give low values 1.01 | locus YDL101C, strain DUN1, hits give low values 0.992 | locus YDL134C, strain PPH21, hits give low values 0.989 | locus YDL185W, strain tfp1, hits give low values 0.971 | locus YDL192W, strain arf1, hits give low values 0.99 | locus YDR001C, strain nth1, hits give low values 0.968 | locus YDR069C, strain doa4, hits give low values 0.982 | locus YDR101C, strain arx1, hits give low values 1.03 | locus YDR137W, strain rgp1, hits give low values 0.994 | locus YDR150W, strain NUM1, hits give low values 0.992 | locus YDR159W, strain sac3, hits give low values 0.938 | locus YDR162C, strain NBP2, hits give low values 0.987 | locus YDR195W, strain ref2 0.946 | locus YDR297W, strain sur2, hits give low values 0.977 | locus YDR318W, strain mcm21, hits give low values 0.978 | locus YDR334W, strain swr1, hits give low values 0.978 | locus YDR335W, strain msn5, hits give low values 0.987 | locus YDR388W, hits give low values 0.985 | locus YDR392W, strain spt3, hits give low values 0.876 | locus YDR502C, strain sam2, hits give low values 0.981 | locus YEL003W, strain gim4, hits give low values 0.985 | locus YEL037C, strain rad23, hits give low values 0.983 | locus YEL061C, strain CIN8 (second series), hits give low values 0.974 | locus YEL061C, strain CIN8, hits give low values 0.991 | locus YER015W, strain faa2, hits give low values 0.976 | locus YER016W, strain bim1, hits give low values 0.971 | locus YER110C, hits give low values 0.972 | locus YER111C, strain swi4, hits give low values 0.977 | locus YER155C, strain BEM2 (second series), hits give low values 0.973 | locus YER155C, strain BEM2, hits give low values 1 | locus YER167W, strain BCK2, hits give low values 0.987 | locus YFR010W, strain ubp6, hits give low values 0.972 | locus YGL078C, strain dbp3, hits give low values 0.991 | locus YGL086W, strain mad1, hits give low values 1.04 | locus YGL167C, strain pmr1, hits give low values 0.968 | locus YGL173C, strain kem1, hits give low values 0.981 | locus YGL227W, strain vid30, hits give low values 0.974 | locus YGL240W, strain doc1, hits give low values 0.962 | locus YGL248W, strain PDE1, hits give low values 0.986 | locus YGL253W, strain hxk2, hits give low values 0.982 | locus YGR135W, strain pre9, hits give low values 0.982 | locus YGR229C, strain SMI1, hits give low values 0.993 | locus YGR252W, strain gcn5, hits give low values 0.968 | locus YHR013C, strain ard1, hits give low values 0.928 | locus YHR027C, strain rpn1, hits give low values 0.982 | locus YHR030C, strain SLT2, hits give low values 0.996 and 1.02 | locus YHR079C, strain IRE1 (second series), hits give low values 0.986 | locus YHR079C, strain IRE1, hits give low values 1.02 | locus YHR094C, strain hxt1, hits give low values 0.967 | locus YHR129C, strain ARP1, hits give low values 0.983 | locus YHR142W, strain chs7, hits give low values 1 | locus YHR200W, strain rpn10, hits give low values 0.975 | locus YIL066C, strain RNR3, hits give low values 0.987 | locus YIL073C, strain SPO22, hits give low values 0.967 | locus YIL125W, strain kgd1, hits give low values 0.986 | locus YIR030C, strain dcg1, hits give low values 0.984 | locus YJL092W, strain hpr5, hits give low values 0.981 | locus YJL095W, strain BCK1 (second series), hits give low values 0.978 | locus YJL095W, strain BCK1, hits give low values 1 and 1.01 | locus YJL115W, strain asf1, hits give low values 0.988 | locus YJL129C, strain trk1, hits give low values 0.982 | locus YJL134W, strain LCB3, hits give low values 0.983 | locus YJL154C, strain vps35, hits give low values 0.98 | locus YJL164C, strain tpk1, hits give low values 0.984 | locus YJL166W, strain qcr8, hits give low values 1.01 | locus YJL168C, strain set2, hits give low values 0.99 | locus YJL187C, strain SWE1 (second series), hits give low values 0.995 | locus YJL187C, strain SWE1, hits give low values 0.99
